7 compounds from PubChem BioAssay can be followed below.

Activity calls are given as the source filed them.

Test [1] concerns Plasmodium falciparum Sir2 (PF13_0152, Sir2A). The test is described as follows: Plasmodium falciparum Sir2A binding compounds – biochemical, small-molecule microarray, 635 nm fluorescence, primary screen (AID 1098).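 Note: score merges spot fluorescence intensity with its signal-to-noise ratio.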 Conditions: fluorescence 635 nm, higher = more signal.
A short description of test [2]: probe aDKK1 binding to arrayed compounds – biochemical, biotinylated probe, 635/667 nm fluorescence, primary screen (AID 1099).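 Note: score merges 667nm spot fluorescence with signal to noise across triplicate slides.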 To be noted: small-molecule microarray, higher = more signal.
The nature of test [3]: probe aCHRDL2 binding to arrayed compounds – biochemical, biotinylated probe, 635/667 nm fluorescence, primary screen (AID 1100). Conditions: small-molecule microarray, higher = more signal.
The nature of test [4]: change in splice reporter luminescence, either direction, cell-based, HEK293, spliceosome inhibition project, primary screen (AID 1101).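 Note: HEK293 cells carrying a splicing-competent luciferase reporter gene; test concentration not given here.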 Conditions: HEK293 splicing luciferase reporter, 24 h, higher = more signal, called active from +8 up or from −8 down.
Test [5] deals with Fibroblast growth factor 10 (Homo sapiens) (UniProt O15520). The test is described as follows: compounds binding fibroblast growth factor 10 – biochemical, small-molecule microarray, 635 nm fluorescence, primary screen (AID 1102). Conditions: FGF10 binding, fluorescence 635 nm, higher = more signal.
The subject of test [6] is glycogen synthase kinase-3 (GSK3A per assay name; protocol says GSK3B). The test is described as follows: compounds binding glycogen synthase kinase-3 – biochemical, small-molecule microarray, 635 nm fluorescence, GSK3A, primary screen (AID 1103). Note: the record names both GSK3A and GSK3B. Conditions: fluorescence 635 nm, higher = more signal.
The target in test [7] is Epidermal growth factor receptor (Homo sapiens) (UniProt P00533). The test is described as follows: compounds binding epidermal growth factor receptor – biochemical, small-molecule microarray, 635 nm fluorescence, primary screen (AID 1104).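 Note: score merges 667 nm emission intensity with spot signal to noise over triplicate slides.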 To be noted: EGFR binding, higher = more signal.
Test [8] has as its target Follistatin-related protein 3 (Homo sapiens) (UniProt O95633). The test is described as follows: compounds binding follistatin-related protein 3 – biochemical, small-molecule microarray, 635 nm fluorescence, primary screen (AID 1105).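 Note: score merges emission near 667 nm and signal to noise per printed spot across three slides.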 To be noted: FSTL3 binding, higher = more signal.
Test [9] deals with Dickkopf-related protein 1 (Homo sapiens) (UniProt O94907). The test is described as follows: small molecules binding DKK1 protein – biochemical, small-molecule microarray, 635 nm fluorescence scan, primary screen (AID 1106).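 Note: score merges emission near 667 nm with signal to noise over three replicate slides.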 To be noted: higher = more signal.
The test system of test [10] is Inhibin beta A chain (activin A). The test is described as follows: small molecules binding activin A – biochemical, small-molecule microarray, 635 nm fluorescence scan, primary screen (AID 1107).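 Note: mouse activin A protein probed at 4.33 µg/mL on printed slides; score merges bound-protein fluorescence near 667 nm with spot signal-to-noise.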 Conditions: INHBA, higher = more signal.
For test [11], the system named is Human papillomavirus type 1a protein E7 (residues 44-93). The test is described as follows: small molecules binding HPV E7 44-93 – biochemical, small-molecule microarray, residues 44-93, 635 nm fluorescence, primary screen (AID 1108).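 Note: E7 fragment applied at 1 µg/mL in TBST for 1 h at 4 C; score combines spot fluorescence with its signal to noise ratio.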 Conditions: fluorescence 635 nm, higher = more signal.
The nature of test [12]: hepatitis C replication reporter changes, two-sided – Huh7 cells, luciferase reporter, HCV replication inhibitor project, primary screen (AID 1109).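 Note: huh7 hepatoma cells harbouring a luciferase neomycin HCV replicon reporter; luciferase luminescence as measure of HCV replicon replication; test concentration not given here.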 To be noted: Huh7 HCV replicon luciferase reporter, 48 h; higher = more signal.
For test [13], the target named is Left-right determination factor 2 (Homo sapiens) (UniProt O00292). The test is described as follows: small molecules binding LEFTY2 protein – biochemical, small-molecule microarray, 635 nm fluorescence scan, primary screen (AID 1110). To be noted: higher = more signal.
Test [14] concerns the target Calmodulin-1 (Homo sapiens) (UniProt P0DP23). The test is described as follows: small molecules binding calmodulin-1 with EGTA – biochemical, small-molecule microarray, Cy5-labelled CALM1, profiling panel (AID 1111).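 Note: labelled calmodulin applied in Tris saline Tween buffer holding calcium plus EGTA and DTT.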 Conditions: Cy5-CALM1 binding fluorescence, higher = more signal.
Test [15] shares this target. The test is described as follows: small molecules binding Ca-loaded calmodulin-1 – biochemical, small-molecule microarray, Cy5-labelled CALM1, plus calcium, artefact control for SMM control-protein annotation, profiling panel (AID 1112).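 Note: score merges spot fluorescence with signal to noise from triplicate slides.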 Conditions: Cy5-CALM1 binding fluorescence, higher = more signal.
The nature of test [16]: probe aWnt5a binding to arrayed compounds – biochemical, biotinylated probe, 635/667 nm fluorescence, primary screen (AID 1113).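 Note: score merges 667 nm fluorescence intensity with signal-to-noise per printed feature.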 To be noted: small-molecule microarray, higher = more signal.
The nature of test [17]: probe aShh binding to arrayed compounds – biochemical, biotinylated probe, 635/667 nm fluorescence, primary screen (AID 1114).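 Note: probe is biotin-labelled aShh protein from a stem cell growth factor screen; measures binding of labelled protein to compounds printed on the slide; score merges feature fluorescence at 667 nm with signal-to-noise.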 Conditions: small-molecule microarray, higher = more signal.
A short description of test [18]: probe aNog binding to arrayed compounds – biochemical, biotinylated probe, 635/667 nm fluorescence, primary screen (AID 1115).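 Note: probe is biotinylated aNog protein used at 0.15 µg/mL for 1 h at 4 C; z-score combines 667 nm fluorescence of each spot with its signal to noise.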 To be noted: small-molecule microarray, higher = more signal.
Test [19] addresses Torsin-1A-interacting protein 1 (Homo sapiens) (UniProt Q5JTV8). The test is described as follows: compound microarray binding of lysate hLAP1 – cell lysate, small-molecule microarray, COS7 lysate, 635/667 nm fluorescence, primary screen (AID 1116). Conditions: 635 nm fluorescence, higher = more signal.
For test [20], the target named is Alpha-bungarotoxin (Bungarus multicinctus) (UniProt P60615). The test is described as follows: compounds binding labelled alpha-BTX control protein – biochemical, small-molecule microarray, Alexa647 label, 635/667 nm fluorescence, artefact control for SMM control protein annotation, profiling panel (AID 1117). Conditions: alpha-BTX-A647 binding fluorescence, higher = more signal.
Chain of Alpha-bungarotoxin (Bungarus multicinctus) (P60615 whole entry, looked up): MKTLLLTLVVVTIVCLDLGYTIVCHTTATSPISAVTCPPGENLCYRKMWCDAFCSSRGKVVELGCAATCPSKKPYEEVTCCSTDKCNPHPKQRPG

Chain of Epidermal growth factor receptor (Homo sapiens) (P00533 whole entry, looked up): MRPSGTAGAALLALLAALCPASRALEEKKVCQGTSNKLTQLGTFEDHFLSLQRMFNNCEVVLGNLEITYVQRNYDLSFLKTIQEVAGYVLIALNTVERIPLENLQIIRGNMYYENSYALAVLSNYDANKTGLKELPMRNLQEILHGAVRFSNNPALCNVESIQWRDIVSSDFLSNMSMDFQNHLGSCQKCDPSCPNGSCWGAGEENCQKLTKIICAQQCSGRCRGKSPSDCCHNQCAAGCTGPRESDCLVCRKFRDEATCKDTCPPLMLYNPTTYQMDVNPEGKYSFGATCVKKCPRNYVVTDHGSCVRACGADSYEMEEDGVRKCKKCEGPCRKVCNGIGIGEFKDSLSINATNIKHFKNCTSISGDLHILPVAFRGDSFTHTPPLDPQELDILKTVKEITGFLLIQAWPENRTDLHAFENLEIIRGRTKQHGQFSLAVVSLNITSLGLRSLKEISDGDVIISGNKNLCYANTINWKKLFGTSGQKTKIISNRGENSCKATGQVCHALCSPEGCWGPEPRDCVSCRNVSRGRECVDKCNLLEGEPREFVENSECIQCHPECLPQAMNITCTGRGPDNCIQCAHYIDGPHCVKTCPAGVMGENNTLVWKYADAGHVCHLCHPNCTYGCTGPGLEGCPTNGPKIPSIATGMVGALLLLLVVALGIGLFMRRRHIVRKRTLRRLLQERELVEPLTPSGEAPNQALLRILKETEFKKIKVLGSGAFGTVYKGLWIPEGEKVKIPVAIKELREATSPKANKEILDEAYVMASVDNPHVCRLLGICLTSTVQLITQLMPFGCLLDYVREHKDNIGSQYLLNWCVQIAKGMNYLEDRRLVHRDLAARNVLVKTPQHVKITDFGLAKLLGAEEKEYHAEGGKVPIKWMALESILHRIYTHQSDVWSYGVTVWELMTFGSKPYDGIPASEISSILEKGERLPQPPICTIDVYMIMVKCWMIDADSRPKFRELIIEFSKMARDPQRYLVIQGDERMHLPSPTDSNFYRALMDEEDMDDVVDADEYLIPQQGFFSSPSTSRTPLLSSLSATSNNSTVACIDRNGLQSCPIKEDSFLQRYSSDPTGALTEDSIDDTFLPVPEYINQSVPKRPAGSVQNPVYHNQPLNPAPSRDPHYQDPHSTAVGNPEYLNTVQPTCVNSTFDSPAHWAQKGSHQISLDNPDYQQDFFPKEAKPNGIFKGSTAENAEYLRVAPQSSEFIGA
Chain of Fibroblast growth factor 10 (Homo sapiens) (O15520 whole entry, looked up): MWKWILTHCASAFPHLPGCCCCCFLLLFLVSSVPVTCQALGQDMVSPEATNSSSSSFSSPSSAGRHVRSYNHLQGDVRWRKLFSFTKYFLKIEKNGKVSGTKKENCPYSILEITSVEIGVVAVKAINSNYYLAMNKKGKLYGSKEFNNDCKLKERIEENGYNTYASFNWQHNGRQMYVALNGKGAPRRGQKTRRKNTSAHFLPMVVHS
Chain of Dickkopf-related protein 1 (Homo sapiens) (O94907 whole entry, looked up): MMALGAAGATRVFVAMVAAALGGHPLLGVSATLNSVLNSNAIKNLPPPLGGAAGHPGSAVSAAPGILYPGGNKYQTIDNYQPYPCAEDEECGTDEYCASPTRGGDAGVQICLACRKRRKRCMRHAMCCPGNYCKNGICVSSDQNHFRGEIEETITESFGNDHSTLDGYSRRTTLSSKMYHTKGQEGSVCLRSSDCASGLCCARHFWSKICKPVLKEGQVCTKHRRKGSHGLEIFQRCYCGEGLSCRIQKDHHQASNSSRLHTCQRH
Chain of Left-right determination factor 2 (Homo sapiens) (O00292 whole entry, looked up): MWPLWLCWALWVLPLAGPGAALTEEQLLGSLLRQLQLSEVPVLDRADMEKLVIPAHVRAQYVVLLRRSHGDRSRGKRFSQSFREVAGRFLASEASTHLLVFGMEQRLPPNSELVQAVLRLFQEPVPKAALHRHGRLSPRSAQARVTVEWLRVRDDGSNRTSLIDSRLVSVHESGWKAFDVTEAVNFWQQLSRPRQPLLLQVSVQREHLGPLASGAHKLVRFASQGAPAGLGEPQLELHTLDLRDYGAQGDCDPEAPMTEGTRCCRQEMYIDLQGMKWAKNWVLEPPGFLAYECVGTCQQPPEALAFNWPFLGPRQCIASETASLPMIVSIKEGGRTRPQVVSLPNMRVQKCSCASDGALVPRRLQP
Chain of Torsin-1A-interacting protein 1 (Homo sapiens) (Q5JTV8 whole entry, looked up): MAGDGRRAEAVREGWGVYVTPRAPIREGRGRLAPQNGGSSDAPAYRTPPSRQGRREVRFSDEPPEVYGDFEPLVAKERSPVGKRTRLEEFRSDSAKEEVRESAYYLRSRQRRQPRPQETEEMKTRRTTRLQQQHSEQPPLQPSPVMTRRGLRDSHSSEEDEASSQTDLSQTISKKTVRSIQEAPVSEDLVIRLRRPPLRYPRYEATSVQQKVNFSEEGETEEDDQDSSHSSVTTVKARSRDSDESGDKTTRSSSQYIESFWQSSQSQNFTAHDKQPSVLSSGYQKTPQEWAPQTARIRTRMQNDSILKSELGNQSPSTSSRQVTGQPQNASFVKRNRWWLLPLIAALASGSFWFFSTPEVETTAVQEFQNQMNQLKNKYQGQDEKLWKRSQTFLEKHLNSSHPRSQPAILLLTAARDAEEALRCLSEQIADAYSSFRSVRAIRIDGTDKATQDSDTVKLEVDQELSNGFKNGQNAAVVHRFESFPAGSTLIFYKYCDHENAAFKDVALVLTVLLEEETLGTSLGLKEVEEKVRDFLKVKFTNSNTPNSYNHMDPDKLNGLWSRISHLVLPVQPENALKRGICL
Chain of Follistatin-related protein 3 (Homo sapiens) (O95633 whole entry, looked up): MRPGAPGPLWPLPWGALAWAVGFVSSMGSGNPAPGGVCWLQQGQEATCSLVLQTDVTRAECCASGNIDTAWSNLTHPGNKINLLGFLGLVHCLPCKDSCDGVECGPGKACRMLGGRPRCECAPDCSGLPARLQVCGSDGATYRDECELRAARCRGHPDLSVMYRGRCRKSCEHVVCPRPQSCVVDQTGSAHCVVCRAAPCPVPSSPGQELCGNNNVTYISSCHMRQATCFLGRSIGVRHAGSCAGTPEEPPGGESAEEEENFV

Consider `COCCOC(=O)N1C(=O)[C@@]2(c3cc(C#CCC(C(=O)OC)C(=O)OC)ccc31)[C@H](C(N)=O)[C@H]1C(=O)O[C@H](c3ccccc3)[C@H](c3ccccc3)N1[C@@H]2c1ccc(O)cc1`, for which the composite z-score turned out to be 1.09 in test [1]; 0.235 in [2]; 0.283 in test [3]; 1.42 in [5]; 0.863 in [6]; 0.69 in test [7]. In addition, the composite z-score is 1 in [8]; 0.938 in test [9]; 0.187 in [10]; 1.42 in [11]; 0.713 in [13]; 1.01 in test [14]. Further, the composite z-score in [15] was 0.0194; in test [16], 0.0179; in test [17] it was 0.0328; in test [18], -0.543; in [19] it was 1.08; in [20], 1.61. Further, the z-score in test [4] was -1.59 (inactive); in [12], -2.77.

For the compound `COC(=O)[C@@]1(Cc2ccc(F)cc2)[C@H]2c3cc(C(=O)N4CCCC4)n(Cc4cc(F)cc5c4OCOC5)c3C[C@H]2CN1C(=O)c1ccccc1`, the composite z-score in test [1] was 0.672; in test [2] it was 1.14; in [3], 1.06; in test [5], 0.762; in test [6], -0.0785; in [7] it was 0.0228. In addition, the composite z-score in test [8] is 1.3; in test [9], -0.334; in [10], 0.888; in [11], -0.0014; in test [13], -0.285; in [14], 1.37. Moreover, the composite z-score in test [15] is 1.05; in test [16], 0.179; in test [17], 0.184; in test [18], -0.694; in test [19] it was -0.415; in test [20], 0.92. Further, the z-score in [4] is -0.844 (inactive); in [12] it was -2.1.

Consider `Cc1ccc(S[C@]2(C(=O)NCc3ccccc3)CC(=O)N(Cc3ccccc3C(F)(F)F)[C@@H]2c2ccc(CO)cc2)cc1`, for which the composite z-score is 0.537 in test [1]; 0.0191 in test [2]; 0.984 in test [3]; -0.915 in [5]; -1.13 in [6]; -1.22 in test [7]. Further, the composite z-score in test [8] was -1.28; in test [9] it was -1.72; in test [10] it was 0.242; in test [11] it was -0.0905; in test [13], -1.86; in test [14], -0.488. In addition, the composite z-score in test [15] was 0.272; in test [16] it was -0.0778; in test [17], -0.221; in test [18], 0.381; in test [19], 0.328; in test [20], -0.191. Further, the results for the z-score in test [4] and in test [12] were -0.284 (inactive) and -1.46, respectively.

Consider `CC(C)(C)N1CC=CC23O[C@@H]4/C=C\CCCOC(=O)C4[C@H]2C(=O)N(CCCCCO)[C@@H]3C1=O` (stereo not given in full), for which the composite z-score in test [1] is 1.58; in test [2] it was -0.3; in test [3], 0.149; in test [5], -0.943; in test [6], -0.581; in test [7] it was -1.43. Also, the composite z-score is -1.63 in test [8]; -0.473 in test [9]; -1.11 in [10]; -0.267 in test [11]; -1.48 in [13]; -0.677 in [14]. Besides, the composite z-score in [15] is -0.893; in test [16] it was -0.213; in test [17] it was 0.074; in test [18], -0.122; in test [19], -0.286; in test [20] it was -0.954. Further, the z-score in [4] is -0.464 (inactive); in test [12] it was -0.887.

In the case of `C=CCC(OC(C)=O)[C@@H]1[C@@H](N(Cc2ccc(-c3cccc(C(F)(F)F)c3)o2)C(=O)Cc2ccc(F)cc2)c2cc(OCCCO)ccc2N1C(=O)Cc1ccc2ccccc2c1` (stereo not given in full), the composite z-score in [1] was -0.595; in test [2], -0.341; in test [3], 0.228; in test [5], -0.195; in test [6], -1.79; in [7], -0.676. For the same compound, the composite z-score in [8] was -0.511; in test [9], -0.286; in test [10], 1.12; in [11] it was -0.97; in [13], -0.511; in [14], -0.599. Further, the composite z-score in test [15] is 0.218; in test [16] it was -0.0684; in test [17], 0.0684; in [18] it was -0.352; in test [19], -0.016; in test [20], -0.772. Moreover, the results for the z-score in test [4] and in [12] were 0.705 (inactive) and 0.022, respectively.

For `CC(C)N1C(=O)c2ccccc2[C@](C)(C(=O)NCC(F)(F)F)[C@@H]1c1ccc(CO)cc1`, the composite z-score is 0.0632 in [1]; 0.698 in test [2]; 1.06 in [3]; -1.28 in [5]; -0.907 in [6]; -0.333 in test [7]. For the same compound, the composite z-score in [8] is -0.961; in test [9], -0.693; in test [10], 0.177; in test [11], -0.39; in test [13], -1.41; in test [14] it was -0.625. Moreover, the composite z-score in test [15] was 0.179; in [16], 0.0031; in [17], -0.153; in test [18] it was 0.543; in test [19] it was 0.716; in test [20] it was -0.573. Moreover, the z-score in [4] is 0.88 (inactive); in test [12] it was 0.164.

On to `O=C1C2C=CC(C(O)c3c(F)cccc3Cl)N(Nc3ccc([N+](=O)[O-])cc3)C2C(=O)N1c1ccccc1` (stereo not given), for which the composite z-score in [1] was 0.77; in test [2], -0.124; in test [3], -0.0918; in test [5] it was 1.2; in test [6] it was 1.27; in test [7], 0.518. The composite z-score came to 1.45 in [8]; 0.875 in test [9]; 0.191 in test [10]; 1.41 in test [11]; 0.563 in test [13]; 2.16 in test [14]. In addition, the composite z-score in test [15] was 0.132; in [16], -0.0222; in test [17], 0.23; in test [18] it was 0.803; in test [19], 1.6; in [20], 0.676. Besides, the z-score was -0.108 (inactive) in test [4] and 0.128 in [12].
